Results: PMC11006913

Experiments:
Test in all cases: PBM; 200 nM protein, PBS
Details in all cases: dsDNA, one strand shown
HESX1 [1] = target: HESX1 (Homo sapiens, UniProt Q9UBX0 95-180, R165K)
HESX1 [2] = target: HESX1 (Homo sapiens, UniProt Q9UBX0 95-180)
HESX1 [3] = target: HESX1 (Homo sapiens, UniProt Q9UBX0 95-180, R109Q)
HESX1 [4] = target: HESX1 (Homo sapiens, UniProt Q9UBX0 95-180, P111T)
HESX1 [5] = target: HESX1 (Homo sapiens, UniProt Q9UBX0 95-180, F115L)
Chain of HESX1 (Homo sapiens, UniProt Q9UBX0 95-180, F115L) (Q9UBX0 95-180 F115L): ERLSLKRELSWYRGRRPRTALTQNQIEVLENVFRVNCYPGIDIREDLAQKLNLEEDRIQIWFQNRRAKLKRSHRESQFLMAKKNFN

Chain of HESX1 (Homo sapiens, UniProt Q9UBX0 95-180, R165K) (Q9UBX0 95-180 R165K): as the sequence (Q9UBX0 95-180 F115L) above, with L21F, R71K counted along it
Chain of HESX1 (Homo sapiens, UniProt Q9UBX0 95-180, R109Q) (Q9UBX0 95-180 R109Q): as the sequence (Q9UBX0 95-180 F115L) above, with R15Q, L21F counted along it
Chain of HESX1 (Homo sapiens, UniProt Q9UBX0 95-180) (Q9UBX0 95-180): as the sequence (Q9UBX0 95-180 F115L) above, with L21F counted along it
Chain of HESX1 (Homo sapiens, UniProt Q9UBX0 95-180, P111T) (Q9UBX0 95-180 P111T): as the sequence (Q9UBX0 95-180 F115L) above, with P17T, L21F counted along it

Sequence | binding signal (HESX1 [1]) | binding signal (HESX1 [2]) | binding signal (HESX1 [3]) | binding signal (HESX1 [4]) | binding signal (HESX1 [5])
AAGTTCCC | 6.43 upbm affinity estimate (log intensity, higher = more binding, comparable within an allelic series) | 6.39 upbm affinity estimate (log intensity, higher = more binding, comparable within an allelic series) | 6.56 upbm affinity estimate (log intensity, higher = more binding, comparable within an allelic series) | 6.49 upbm affinity estimate (log intensity, higher = more binding, comparable within an allelic series) | 6.65 upbm affinity estimate (log intensity, higher = more binding, comparable within an allelic series)
AAGGAGGC | 6.49 upbm affinity estimate (log intensity, higher = more binding, comparable within an allelic series) | 6.42 upbm affinity estimate (log intensity, higher = more binding, comparable within an allelic series) | 6.53 upbm affinity estimate (log intensity, higher = more binding, comparable within an allelic series) | 6.52 upbm affinity estimate (log intensity, higher = more binding, comparable within an allelic series) | 6.51 upbm affinity estimate (log intensity, higher = more binding, comparable within an allelic series)
AGGCAGCG | 6.62 upbm affinity estimate (log intensity, higher = more binding, comparable within an allelic series) | 6.5 upbm affinity estimate (log intensity, higher = more binding, comparable within an allelic series) | 6.59 upbm affinity estimate (log intensity, higher = more binding, comparable within an allelic series) | 6.59 upbm affinity estimate (log intensity, higher = more binding, comparable within an allelic series) | 6.39 upbm affinity estimate (log intensity, higher = more binding, comparable within an allelic series)
ACTTTATA | 7.59 upbm affinity estimate (log intensity, higher = more binding, comparable within an allelic series) | 7.66 upbm affinity estimate (log intensity, higher = more binding, comparable within an allelic series) | 7.19 upbm affinity estimate (log intensity, higher = more binding, comparable within an allelic series) | 7.41 upbm affinity estimate (log intensity, higher = more binding, comparable within an allelic series) | 7.31 upbm affinity estimate (log intensity, higher = more binding, comparable within an allelic series)
CCACTGCG | 6.48 upbm affinity estimate (log intensity, higher = more binding, comparable within an allelic series) | 6.49 upbm affinity estimate (log intensity, higher = more binding, comparable within an allelic series) | 6.5 upbm affinity estimate (log intensity, higher = more binding, comparable within an allelic series) | 6.5 upbm affinity estimate (log intensity, higher = more binding, comparable within an allelic series) | 6.42 upbm affinity estimate (log intensity, higher = more binding, comparable within an allelic series)
TGGCGCCA | 6.38 upbm affinity estimate (log intensity, higher = more binding, comparable within an allelic series) | 6.62 upbm affinity estimate (log intensity, higher = more binding, comparable within an allelic series) | 6.34 upbm affinity estimate (log intensity, higher = more binding, comparable within an allelic series) | 6.49 upbm affinity estimate (log intensity, higher = more binding, comparable within an allelic series) | 6.34 upbm affinity estimate (log intensity, higher = more binding, comparable within an allelic series)
CAGAACGC | 6.46 upbm affinity estimate (log intensity, higher = more binding, comparable within an allelic series) | 6.44 upbm affinity estimate (log intensity, higher = more binding, comparable within an allelic series) | 6.49 upbm affinity estimate (log intensity, higher = more binding, comparable within an allelic series) | 6.34 upbm affinity estimate (log intensity, higher = more binding, comparable within an allelic series) | 6.48 upbm affinity estimate (log intensity, higher = more binding, comparable within an allelic series)
AGGACCCC | 6.46 upbm affinity estimate (log intensity, higher = more binding, comparable within an allelic series) | 6.46 upbm affinity estimate (log intensity, higher = more binding, comparable within an allelic series) | 6.63 upbm affinity estimate (log intensity, higher = more binding, comparable within an allelic series) | 6.47 upbm affinity estimate (log intensity, higher = more binding, comparable within an allelic series) | 6.62 upbm affinity estimate (log intensity, higher = more binding, comparable within an allelic series)
AGCTTGCG | 6.46 upbm affinity estimate (log intensity, higher = more binding, comparable within an allelic series) | 6.4 upbm affinity estimate (log intensity, higher = more binding, comparable within an allelic series) | 6.39 upbm affinity estimate (log intensity, higher = more binding, comparable within an allelic series) | 6.32 upbm affinity estimate (log intensity, higher = more binding, comparable within an allelic series) | 6.52 upbm affinity estimate (log intensity, higher = more binding, comparable within an allelic series)
AGCGTGGC | 6.53 upbm affinity estimate (log intensity, higher = more binding, comparable within an allelic series) | 6.42 upbm affinity estimate (log intensity, higher = more binding, comparable within an allelic series) | 6.46 upbm affinity estimate (log intensity, higher = more binding, comparable within an allelic series) | 6.48 upbm affinity estimate (log intensity, higher = more binding, comparable within an allelic series) | 6.64 upbm affinity estimate (log intensity, higher = more binding, comparable within an allelic series)
TCCTGCCA | 6.57 upbm affinity estimate (log intensity, higher = more binding, comparable within an allelic series) | 6.47 upbm affinity estimate (log intensity, higher = more binding, comparable within an allelic series) | 6.52 upbm affinity estimate (log intensity, higher = more binding, comparable within an allelic series) | 6.56 upbm affinity estimate (log intensity, higher = more binding, comparable within an allelic series) | 6.6 upbm affinity estimate (log intensity, higher = more binding, comparable within an allelic series)
CGCCAGGC | 6.38 upbm affinity estimate (log intensity, higher = more binding, comparable within an allelic series) | 6.37 upbm affinity estimate (log intensity, higher = more binding, comparable within an allelic series) | 6.46 upbm affinity estimate (log intensity, higher = more binding, comparable within an allelic series) | 6.32 upbm affinity estimate (log intensity, higher = more binding, comparable within an allelic series) | 6.44 upbm affinity estimate (log intensity, higher = more binding, comparable within an allelic series)
AGTGTCGG | 6.51 upbm affinity estimate (log intensity, higher = more binding, comparable within an allelic series) | 6.53 upbm affinity estimate (log intensity, higher = more binding, comparable within an allelic series) | 6.58 upbm affinity estimate (log intensity, higher = more binding, comparable within an allelic series) | 6.56 upbm affinity estimate (log intensity, higher = more binding, comparable within an allelic series) | 6.55 upbm affinity estimate (log intensity, higher = more binding, comparable within an allelic series)
CGCCACGA | 6.55 upbm affinity estimate (log intensity, higher = more binding, comparable within an allelic series) | 6.36 upbm affinity estimate (log intensity, higher = more binding, comparable within an allelic series) | 6.47 upbm affinity estimate (log intensity, higher = more binding, comparable within an allelic series) | 6.47 upbm affinity estimate (log intensity, higher = more binding, comparable within an allelic series) | 6.57 upbm affinity estimate (log intensity, higher = more binding, comparable within an allelic series)
ACATGGCG | 6.32 upbm affinity estimate (log intensity, higher = more binding, comparable within an allelic series) | 6.4 upbm affinity estimate (log intensity, higher = more binding, comparable within an allelic series) | 6.43 upbm affinity estimate (log intensity, higher = more binding, comparable within an allelic series) | 6.38 upbm affinity estimate (log intensity, higher = more binding, comparable within an allelic series) | 6.49 upbm affinity estimate (log intensity, higher = more binding, comparable within an allelic series)
